Values without a mark were called inactive. Records with an inconclusive call do not appear. Entries that show only a call come without a potency. The source made the active and inactive calls. Unless noted, calls follow the shape of the dose curve; as a rule, active = well fitted curve in the direction sought with a large enough effect; inconclusive = small, poorly fitted or top-dose-only effect, or another doubt; inactive = no such curve, though single readings can be large; an effect the other way counts as inactive or inconclusive.
Key:
[1] = biological target: Cytochrome P450 1A2 (Homo sapiens) (UniProt P05177); experiment: p450-cyp1a2 (AID 410; calls by dose curve; also: potency is read from the fitted curve at half-maximal effect)
Sequence of Cytochrome P450 1A2 (Homo sapiens) (P05177 whole entry, looked up): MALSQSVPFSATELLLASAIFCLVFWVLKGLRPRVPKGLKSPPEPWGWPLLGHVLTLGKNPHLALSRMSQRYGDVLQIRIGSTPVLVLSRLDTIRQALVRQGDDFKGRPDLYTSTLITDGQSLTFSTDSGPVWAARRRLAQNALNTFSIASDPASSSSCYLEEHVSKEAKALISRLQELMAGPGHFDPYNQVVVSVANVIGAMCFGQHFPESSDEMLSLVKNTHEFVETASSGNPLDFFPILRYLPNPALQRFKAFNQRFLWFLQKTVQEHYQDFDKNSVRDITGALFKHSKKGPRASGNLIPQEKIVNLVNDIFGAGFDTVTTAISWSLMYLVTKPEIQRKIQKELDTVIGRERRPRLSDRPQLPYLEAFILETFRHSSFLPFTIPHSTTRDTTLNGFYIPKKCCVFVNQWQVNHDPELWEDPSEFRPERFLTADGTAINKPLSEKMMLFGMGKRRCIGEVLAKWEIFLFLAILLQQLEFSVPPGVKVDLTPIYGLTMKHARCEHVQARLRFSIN
Outline: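 Inhibition was calculated relative to 57 uM furafylline (full inhibition). The reaction used human CYP1A2 at 20nM with Luciferin-ME at its Km, 100uM, driven by an NADPH-regenerating system for 60 min at room temperature.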

[2] = biological target: Glucocorticoid receptor (Homo sapiens) (UniProt P04150); experiment: GR-GFP Redistribution (AID 450;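 active = compounds whose dose series gives a full or clear partial fitted curve of increased nuclear translocation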; also: potency is read from the fitted curve at half-maximal effect); conditions: U2OS GR-GFP nuclear translocation, laser cytometry, 2 h
Sequence of Glucocorticoid receptor (Homo sapiens) (P04150 whole entry, looked up, the tested form may be a part): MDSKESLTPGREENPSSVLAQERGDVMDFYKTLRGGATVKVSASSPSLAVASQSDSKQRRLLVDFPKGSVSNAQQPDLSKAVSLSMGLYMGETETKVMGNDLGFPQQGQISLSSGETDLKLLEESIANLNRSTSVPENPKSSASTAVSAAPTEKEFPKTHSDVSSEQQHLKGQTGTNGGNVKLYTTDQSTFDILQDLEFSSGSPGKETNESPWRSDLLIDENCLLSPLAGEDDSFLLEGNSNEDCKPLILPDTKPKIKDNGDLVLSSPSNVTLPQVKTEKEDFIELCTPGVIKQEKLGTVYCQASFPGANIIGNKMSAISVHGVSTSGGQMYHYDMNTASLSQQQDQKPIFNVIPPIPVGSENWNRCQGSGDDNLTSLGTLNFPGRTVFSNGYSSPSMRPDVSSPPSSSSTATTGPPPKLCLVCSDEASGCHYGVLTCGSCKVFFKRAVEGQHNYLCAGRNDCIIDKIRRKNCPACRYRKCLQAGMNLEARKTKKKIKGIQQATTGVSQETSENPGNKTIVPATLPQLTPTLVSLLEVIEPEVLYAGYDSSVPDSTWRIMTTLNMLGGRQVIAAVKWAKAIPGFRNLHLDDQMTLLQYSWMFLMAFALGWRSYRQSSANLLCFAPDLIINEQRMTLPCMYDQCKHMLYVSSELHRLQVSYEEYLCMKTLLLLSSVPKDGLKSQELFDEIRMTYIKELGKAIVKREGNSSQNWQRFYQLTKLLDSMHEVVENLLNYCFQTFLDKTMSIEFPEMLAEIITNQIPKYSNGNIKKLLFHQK

[3] = biological target: Glucocorticoid receptor (Homo sapiens) (UniProt P04150); experiment: GR-EFC Redistribution (AID 451; calls by dose curve; also: potency is read from the fitted curve at half-maximal effect); conditions: CHO-K1 GR-EFC translocation, beta-gal luminescence, 2 h
Outline: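 CHO-K1 cells expressing nuclear EA and GR-ED fragments of b-gal; compounds titrated up to 46 uM final, 2 h at 37 C. GR nuclear translocation read as complemented b-gal luminescence after 1 h RT detection.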

[4] = biological target: Mitogen-activated protein kinase 10 (Mus musculus) (UniProt Q61831); experiment: JNK3 AlphaScreen Assay (AID 530; active = well fitted curve in either direction with a large enough effect, not every such curve was filed as active;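 also: kinase came from lysate of stimulated human HepG2 cells; signal reports phosphorylation of biotinylated GST-cJun 1-79 at Ser73 with 10 µM ATP; series mostly up to about 57 µM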)
Outline: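 qHTS format: compounds tested as titrations against IL-1beta/TNF-alpha-activated HepG2 lysate JNK3 with biotin-GST-cJun substrate and 10 uM ATP at room temperature. Loss of anti-phospho-cJun AlphaScreen signal indicates inhibition.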

[5] = biological target: 3',5'-cyclic-AMP phosphodiesterase 4B (Homo sapiens) (UniProt Q07343); experiment: qHTS Assay for Inhibitors of PDE-IV (AID 607; active = well fitted activation curve with a large enough effect in the main read-out, with a control signal flat, not every such curve was filed as active)
Sequence of 3',5'-cyclic-AMP phosphodiesterase 4B (Homo sapiens) (Q07343 whole entry, looked up): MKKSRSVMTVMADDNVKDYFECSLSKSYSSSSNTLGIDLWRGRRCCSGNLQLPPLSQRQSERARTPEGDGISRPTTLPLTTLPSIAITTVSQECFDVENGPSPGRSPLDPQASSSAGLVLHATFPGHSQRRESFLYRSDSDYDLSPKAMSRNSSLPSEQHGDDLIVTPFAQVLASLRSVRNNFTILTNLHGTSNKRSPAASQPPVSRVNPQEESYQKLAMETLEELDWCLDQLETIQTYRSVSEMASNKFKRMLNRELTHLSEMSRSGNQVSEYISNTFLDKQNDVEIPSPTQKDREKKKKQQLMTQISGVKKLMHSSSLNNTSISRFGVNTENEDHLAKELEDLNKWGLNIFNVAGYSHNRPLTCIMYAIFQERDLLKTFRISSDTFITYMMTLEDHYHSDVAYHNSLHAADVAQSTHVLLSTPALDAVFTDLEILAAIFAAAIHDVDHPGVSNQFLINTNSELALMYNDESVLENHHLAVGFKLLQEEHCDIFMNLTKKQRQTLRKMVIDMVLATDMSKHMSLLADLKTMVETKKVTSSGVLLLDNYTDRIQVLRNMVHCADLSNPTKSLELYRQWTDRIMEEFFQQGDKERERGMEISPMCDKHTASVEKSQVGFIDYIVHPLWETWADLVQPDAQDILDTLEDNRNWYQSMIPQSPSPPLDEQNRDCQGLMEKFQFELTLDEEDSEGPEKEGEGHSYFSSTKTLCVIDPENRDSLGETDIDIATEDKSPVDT
Outline: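 The readout is membrane depolarisation from a cAMP-sensing CNG channel, detected with a potential dye at ex 535/em 590. Cells were HEK293-derived (endogenous PDE-IV) at 1000 cells/well, titrated up to 22.9 uM final.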

[6] = biological target: Cytochrome P450 2C19 (Homo sapiens) (UniProt P33261); experiment: qHTS Assay for Inhibitors and Substrates of Cytochrome P450 2C19 (AID 899); also: potency is read from the fitted curve at half-maximal effect; nearly all actives have a fitted effect of over 60% in size
Sequence of Cytochrome P450 2C19 (Homo sapiens) (P33261 whole entry, looked up): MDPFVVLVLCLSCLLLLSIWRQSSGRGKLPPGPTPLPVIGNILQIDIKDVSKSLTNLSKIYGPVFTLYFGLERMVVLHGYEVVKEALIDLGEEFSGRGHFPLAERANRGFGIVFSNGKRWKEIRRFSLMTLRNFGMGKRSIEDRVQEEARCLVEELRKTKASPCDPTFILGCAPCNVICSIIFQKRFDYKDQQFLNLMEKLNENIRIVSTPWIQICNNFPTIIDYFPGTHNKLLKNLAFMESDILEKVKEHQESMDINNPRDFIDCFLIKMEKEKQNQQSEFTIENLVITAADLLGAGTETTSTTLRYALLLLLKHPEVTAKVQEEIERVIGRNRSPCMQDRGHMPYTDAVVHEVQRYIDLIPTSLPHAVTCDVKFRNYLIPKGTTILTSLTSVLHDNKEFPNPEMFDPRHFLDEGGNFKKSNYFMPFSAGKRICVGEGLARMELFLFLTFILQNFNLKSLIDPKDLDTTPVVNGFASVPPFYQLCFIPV
Outline: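 5 nM human CYP2C19 with 10uM Luciferin-H EGE (at KM) in 50mM KPO4, compound preincubated 10 min at 37C, then NADPH regeneration for 60 min at 37C. Luciferin read by luminescence after detection reagent; normalized to 57uM ketoconazole as full inhibition.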

[7] = biological target: DNA dC->dU-editing enzyme APOBEC-3G (Homo sapiens) (UniProt Q9HC16); experiment: qHTS for inhibitors of Vif-A3G interactions: Validation (AID 588379)
Sequence of DNA dC->dU-editing enzyme APOBEC-3G (Homo sapiens) (Q9HC16 whole entry, looked up): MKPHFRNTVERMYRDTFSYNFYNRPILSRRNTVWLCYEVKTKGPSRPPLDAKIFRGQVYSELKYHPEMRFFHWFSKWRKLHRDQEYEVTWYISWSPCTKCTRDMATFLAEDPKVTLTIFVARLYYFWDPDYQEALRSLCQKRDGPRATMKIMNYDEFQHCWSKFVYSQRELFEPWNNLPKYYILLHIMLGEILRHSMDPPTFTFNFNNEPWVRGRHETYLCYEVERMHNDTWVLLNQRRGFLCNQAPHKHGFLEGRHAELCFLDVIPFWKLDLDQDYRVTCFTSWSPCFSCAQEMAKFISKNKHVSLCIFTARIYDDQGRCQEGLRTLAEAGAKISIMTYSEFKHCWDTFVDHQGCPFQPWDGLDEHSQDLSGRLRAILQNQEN
Outline: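 HeLa cells stably expressing Vif and A3G-eYFP, 700 cells/well, incubated overnight at 37 deg C, then exposed to compound overnight at 37 deg C. Inhibition of Vif-mediated degradation read as increased yellow fluorescence (Ex 488/Em 500-530) by laser-scanning cytometry.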

[8] = system: Zika virus NS2B-NS3 protease; experiment: Primary screen GU AMC qHTS for Zika virus inhibitors (AID 1347154); also: nearly all actives have a fitted effect of over 70% in size
Outline: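 Unlinked Zika NS2B hydrophilic domain–NS3 protease complex at 25 nM in 10 mM Tris-HCl pH 8.0, 0.01% Tween 20, with an AMC peptide substrate. Fluorescence change (340/450 nm) over 15 min at room temperature, normalized to controls, fitted to 4-parameter Hill.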

[9] = Primary qHTS for small molecule stabilizers of the endoplasmic reticulum resident proteome: Secreted ER Calcium Modulated Protein (SERCaMP) assay (AID 1508630)
Outline: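 GLuc-SERCaMP-expressing SH-SY5Y cells, pretreated 16 h with compound, are challenged with thapsigargin to empty ER calcium stores; after 4 h, coelenterazine is added directly to the medium and luminescence is imaged.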

[10] = biological target: Cytochrome P450 3A4 (Homo sapiens) (UniProt P08684); experiment: qHTS Assay for Activators of Cytochrome P450 3A4 (AID 885); also: nearly all actives have a fitted effect of over 65% in size; also: potency is read from the fitted curve at half-maximal effect
Sequence of Cytochrome P450 3A4 (Homo sapiens) (P08684 whole entry, looked up): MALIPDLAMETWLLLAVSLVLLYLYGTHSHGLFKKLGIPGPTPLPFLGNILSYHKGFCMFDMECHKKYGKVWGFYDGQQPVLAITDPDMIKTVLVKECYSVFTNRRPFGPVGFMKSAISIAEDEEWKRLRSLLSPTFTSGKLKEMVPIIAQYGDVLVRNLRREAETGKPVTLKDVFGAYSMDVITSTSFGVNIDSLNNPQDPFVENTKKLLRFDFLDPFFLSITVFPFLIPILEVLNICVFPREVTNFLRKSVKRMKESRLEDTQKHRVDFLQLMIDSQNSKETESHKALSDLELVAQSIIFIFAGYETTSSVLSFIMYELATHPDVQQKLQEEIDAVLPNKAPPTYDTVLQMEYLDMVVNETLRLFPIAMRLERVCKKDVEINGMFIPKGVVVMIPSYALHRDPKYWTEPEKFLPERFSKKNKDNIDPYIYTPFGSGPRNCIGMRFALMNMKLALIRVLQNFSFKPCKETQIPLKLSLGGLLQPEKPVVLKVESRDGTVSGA
Outline: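 Steps: enzyme/substrate mix dispensed; compound added, 10 min RT; NADPH regeneration solution added, 60 min RT; luciferin detection buffer stops reaction; 20 min later luminescence measured.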

[11] = biological target: Cytochrome P450 3A4 (Homo sapiens) (UniProt P08684); experiment: qHTS Assay for Inhibitors and Substrates of Cytochrome P450 3A4 (AID 884); also: nearly all actives have a fitted effect of over 50% in size; also: potency is read from the fitted curve at half-maximal effect
Outline: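 20 nM human CYP3A4 with 25 uM Luciferin-PPXE (at KM) in 200 mM KPO4, preincubated 10 min with compound; NADPH regeneration started a 60 min RT reaction. Luciferin detected by luminescence, normalized to 57 uM ketoconazole as full inhibition.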

[12] = biological target: Cytochrome P450 2C9 (Homo sapiens) (UniProt P11712); experiment: qHTS Assay for Inhibitors and Substrates of Cytochrome P450 2C9 (AID 883); also: potency is read from the fitted curve at half-maximal effect; nearly all actives have a fitted effect of over 60% in size
Sequence of Cytochrome P450 2C9 (Homo sapiens) (P11712 whole entry, looked up): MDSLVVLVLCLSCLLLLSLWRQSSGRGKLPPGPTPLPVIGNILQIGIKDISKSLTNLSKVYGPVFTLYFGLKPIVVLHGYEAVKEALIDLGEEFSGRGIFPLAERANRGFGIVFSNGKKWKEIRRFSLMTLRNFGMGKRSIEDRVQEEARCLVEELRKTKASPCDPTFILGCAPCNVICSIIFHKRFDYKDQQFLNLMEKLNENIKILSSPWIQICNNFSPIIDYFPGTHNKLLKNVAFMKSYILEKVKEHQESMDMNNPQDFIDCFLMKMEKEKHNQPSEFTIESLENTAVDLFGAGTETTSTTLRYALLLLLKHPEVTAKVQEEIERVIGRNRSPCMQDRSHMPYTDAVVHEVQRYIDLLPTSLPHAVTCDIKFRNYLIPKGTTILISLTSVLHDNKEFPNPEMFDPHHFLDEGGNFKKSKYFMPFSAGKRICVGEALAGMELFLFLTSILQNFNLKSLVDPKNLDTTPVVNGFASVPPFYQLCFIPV
Outline: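 Human CYP2C9 (10nM) with Luciferin-H at 100uM (its KM) in 25mM KPO4; compound preincubated 10 min at 37C, then NADPH regeneration for 60 min at 37C. Luciferin read by luminescence after detection reagent; normalized to 57uM sulphaphenazole as full inhibition.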

[13] = biological target: Cytochrome P450 2D6 (Homo sapiens) (UniProt P10635); experiment: qHTS Assay for Inhibitors and Substrates of Cytochrome P450 2D6 (AID 891); also: potency is read from the fitted curve at half-maximal effect; nearly all actives have a fitted effect of over 60% in size
Sequence of Cytochrome P450 2D6 (Homo sapiens) (P10635 whole entry, looked up): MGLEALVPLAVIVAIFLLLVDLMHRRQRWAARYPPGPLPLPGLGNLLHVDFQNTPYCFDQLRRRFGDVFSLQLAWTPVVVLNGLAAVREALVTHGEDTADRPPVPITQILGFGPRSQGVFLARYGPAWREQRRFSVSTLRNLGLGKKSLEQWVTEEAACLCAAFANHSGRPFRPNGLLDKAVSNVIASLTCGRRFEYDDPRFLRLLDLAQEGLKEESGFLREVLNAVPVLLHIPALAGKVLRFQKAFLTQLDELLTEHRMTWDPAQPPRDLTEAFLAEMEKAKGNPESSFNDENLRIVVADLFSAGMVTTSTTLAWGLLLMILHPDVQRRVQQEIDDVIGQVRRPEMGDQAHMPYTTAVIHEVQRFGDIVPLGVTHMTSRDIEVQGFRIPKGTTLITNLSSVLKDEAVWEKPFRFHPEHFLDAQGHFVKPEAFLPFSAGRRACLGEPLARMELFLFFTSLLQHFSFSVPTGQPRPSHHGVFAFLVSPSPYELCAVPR
Outline: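 Human CYP2D6 (5 nM) with 30 uM Luciferin-ME EGE (at Km) in 100 mM KPO4, compound preincubated 10 min, then NADPH regeneration system for 60 min at room temperature. Luciferin read by luminescence; normalized to 1.43 uM quinidine.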

Structure (SMILES)	Potency [1]	Potency [2]	Potency [3]	Potency [4]	Potency [5]	Potency [6]	Potency [7]	Potency [8]	Potency [9]	Potency [10]	Potency [11]	Potency [12]	Potency [13]
CSc1nc(NC2CCCC2)c([N+](=O)[O-])c(NC2CCCC2)n1	3.98 µM (active)	> 46 µM	> 46 µM	inactive	inactive	5.01 µM (active)	inactive	inactive	inactive				
c1cc2c(cc1C1CCCCC1)c1c3n2CCN[C@H]3CCC1	15.8 µM (active)	> 46 µM	> 46 µM	inactive			inactive	inactive	inactive	inactive			
COc1ccc(OC)c2c(=S)c3ccccc3[nH]c12	0.0631 µM (active)	> 46 µM	> 46 µM		inactive		inactive	inactive	inactive	inactive	7.94 µM (active)		
CC[C@@H](C)[C@H]1O[C@]2(CC[C@@H]1C)C[C@@H]1C[C@H](C/C=C(/C)[C@H](O[C@@H]3C[C@H](OC)[C@H](O[C@@H]4C[C@H](OC)[C@@H](O)[C@H](C)O4)[C@H](C)O3)[C@@H](C)/C=C\C=C3CO[C@@H]4[C@H](O)C(C)=C[C@@H](C(=O)O1)[C@]34O)O2 (tested in a mixture with another compound)	inactive	> 46 µM	> 46 µM		inactive		inactive	inactive	inactive				
CC(=O)NCCc1c(Cc2ccccc2)[nH]c2ccccc12	12.6 µM (active)	> 46 µM	> 46 µM		inactive		inactive	inactive	inactive	inactive	7.94 µM (active)		
C#CCCCCCCCCCCCCCCCC(=O)O	6.31 µM (active)	> 46 µM			inactive		inactive	inactive	inactive				
CSc1cc2c(cc1C(F)(F)F)N(C(=O)Nc1cccnc1)CC2	0.000794 µM (active)	> 46 µM	> 46 µM	inactive				inactive	inactive	inactive		0.0063 µM (active)	
COc1cccc(C=NC=Nc2cccc(OC)c2)c1	1 µM (active)	> 46 µM	> 46 µM				inactive	inactive	inactive	inactive			
CCCCNC(=O)[C@@H]1Cc2ccccc2N1C(=O)[C@H](N)CC	20 µM (active)	> 46 µM	> 46 µM	inactive			inactive	inactive	inactive				
O=C(Nc1ccccc1)[C@@]12C[C@@H]1/C(=N/O)c1ccccc1O2	2.51 µM (active)	> 46 µM	> 46 µM		inactive		inactive	inactive	inactive				
COc1cc(COc2cc(N)c(Cl)cc2C(=O)CCC2CCN(CCNS(C)(=O)=O)CC2)cc(OC)c1	inactive	> 46 µM	> 46 µM	inactive			inactive	inactive	inactive	inactive	2 µM (active)		0.794 µM (active)
Cc1nc2ccc(NC(=O)Nc3ccnc4cccnc34)cc2o1	1 µM (active)	> 46 µM	> 46 µM				inactive	inactive	inactive	inactive			
CCOC(=O)C1=C(N)Oc2ccc(Br)cc2[C@@H]1[C@@H](C#N)C(=O)OCC	0.251 µM (active)	> 46 µM	> 46 µM	inactive	inactive		inactive	inactive	inactive				
CS(=O)(=O)c1ccc(-c2cc(Br)sc2-c2ccc(F)cc2)cc1	0.398 µM (active)	> 46 µM	> 46 µM	inactive			inactive	inactive	inactive	inactive			
CCCN(C/C=C\I)[C@@H]1CCc2cccc(O)c2C1	2.51 µM (active)	> 46 µM	> 46 µM	inactive			inactive	inactive	inactive	25.1 µM (active)	inactive		
COc1cc(OC)c(C(=O)CCCCN2CCC3(CC2)NC(=O)NC3=O)cc1NS(=O)(=O)c1ccc(C(F)(F)F)cc1	inactive	> 46 µM	> 46 µM		inactive		inactive	inactive	inactive	inactive			
NCCCCCCCCCCNS(=O)(=O)c1cccc2c(Cl)cccc12	15.8 µM (active)	> 46 µM	> 46 µM	inactive		0.0794 µM (active)	inactive	inactive	inactive	inactive	2.51 µM (active)	0.0501 µM (active)	1.26 µM (active)
CCCCOC(=O)c1cc2c(cn1)[nH]c1ccccc12	0.158 µM (active)	> 46 µM	> 46 µM	inactive		5.01 µM (active)	inactive	inactive	inactive	inactive		7.94 µM (active)	
Cc1ccc(S(=O)(=O)/C=C\C#N)cc1	3.98 µM (active)	> 46 µM	> 46 µM			5.01 µM (active)	inactive	inactive	inactive	inactive			0.0158 µM (active)
Clc1cccc(Nc2nnc(-c3ccccc3)c3ccccc23)c1	1.26 µM (active)	> 46 µM	> 46 µM	inactive		0.794 µM (active)		inactive	inactive	inactive		3.98 µM (active)	
CNCCCCCCCCSc1nc(C(C)C)ccc1C(=O)c1cccs1	31.6 µM (active)	> 46 µM	> 46 µM	inactive				inactive	inactive	inactive	2.51 µM (active)		0.0063 µM (active)
CCc1cc2c(c(CC)n1)CCC(=O)N2Cc1ccc(-c2ccccc2-c2nn[nH]n2)cc1	inactive	> 46 µM	> 46 µM	inactive		5.01 µM (active)	inactive	inactive	inactive	inactive			

From PubChem BioAssay (NCATS)
